Screening data as filed in PubChem BioAssay.
TDP1 cell CPT: DT40-hTDP1 cell growth loss with CPT | Potency, µM (series often up to 46.2 µM), for inactives: at the top dose activity change, negative = growth inhibition, hits mostly inhibitors | chicken DT40 Tdp1-/-;hTDP1 cells + 20 nM CPT, ATP luminescence, 48 h | AID 686979 | hit rate 12% among 420,000; also: potency is read from the fitted curve at half-maximal effect; nearly all actives have a fitted effect of over 55% in size
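Chicken DT40 Tdp1-/- cells stably complemented with human TDP1 were seeded at 400 cells/well in medium containing 20 nM camptothecin, exposed to pin-transferred compounds, and grown at 37 °C for at least 48 hr. Viability was read as ATP luminescence.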
HT1080 IDH1KD tx: toxicity to HT-1080 IDH1 knockdown cells (counter line); HT-1080 IDH1 knockdown viability, ATP luminescence, 48 h; AID 686971; hit rate 2% among 360,000; Potency, µM (series often up to 46.1 µM), without a hit: at the top dose activity, negative = toxicity, most hits filed as cytotoxic;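 also: potency is read from the fitted curve at half-maximal effect; 0% = DMSO wells and -100% = cell-free medium wells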
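IDH1KD HT-1080 cells, 750/well, RPMI + 5% FBS; compound pinned after 2 h settling; 48 h, 37 °C; CellTiter-Glo luminescence; % activity normalised to DMSO and no-cell wells; curves fitted, classed by r2 and efficacy.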
uPA surface inh: blocks generation of uPA at the cell surface; AID 540303; hit rate 0.31% among 330,000; Potency, µM (highest dose often 38.3 µM), for inactives: at the top dose activity change, negative = inhibition, hits mostly inhibitors; cell surface uPA generation assay, qHTS; active = well fitted inhibition curve with a large enough effect; inconclusive = small, poorly fitted or top-dose-only effect; inactive = no such curve, though single readings can be large or run the other way; tested in mouse RAW 264.7 cells; also: potency is read from the fitted curve at half-maximal effect; nearly all actives have a fitted effect of over 55% in size
IL1B secr inh: inflammasome signaling inhibition, IL-1 beta readout; THP-1 LPS/ATP IL-1B secretion, AlphaLISA, 16 h; hits give low values; activity change, % at 57.5 µM; hit rate 4.7% among 360,000; in the data active = activity change below about -50%; inconclusive = mostly about -30% to -49%
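THP-1 cells pretreated 1 hr with compounds (up to 57.5 uM final), then stimulated with LPS (250 ng/mL final) plus ATP (1.25 mM final); secreted IL-1B measured by AlphaLISA after 16 hr, decreased signal indicating inhibition.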
DT40 TDP1 no CPT: qHTS for Inhibitors of human tyrosyl-DNA phosphodiesterase 1 (TDP1): qHTS in cells in absence of CPT. DT40 Tdp1-/- hTDP1 cells, no CPT, ATP luminescence, 48 h. Potency, µM (highest dose often 46.2 µM), for the others: at the top dose activity change, negative = growth inhibition, actives largely listed as inhibitors. hit rate 15% among 420,000; also: potency is read from the fitted curve at half-maximal effect; nearly all actives have a fitted effect of over 55% in size
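Chicken DT40 Tdp1-/- cells complemented with human TDP1, screened without camptothecin (DMSO vehicle only), 400 cells/well. Compounds pin-transferred, cells incubated at 37 °C for at least 48 hr. Growth read as ATP-dependent luminescence (CellTiter-Glo, 30 min at RT).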
HT1080NT lethal: kills 2HG-producing HT-1080-NT fibrosarcoma cells. HT-1080-NT fibrosarcoma viability, CellTiter-Glo ATP luminescence, 48 h. Potency, µM (titrated, usually from 46.1 µM), without a hit: at the highest dose activity, negative = less viability, usual class: cytotoxic. hit rate 1.6% among 360,000;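 also: NT is the 2HG producing partner of a matched IDH1 knockdown line; potency is read from the fitted curve at half-maximal effect; 0% = DMSO-treated cells and -100% = media-only wells without cells; nearly all actives have a fitted effect of over 55% in size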
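750 cells/well, RPMI + 5% FBS; 2 h settle, compound pin-transfer, 48 h at 37 degrees C. CellTiter-Glo 10 min RT, luminescence. Normalized to DMSO and media-only wells.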
Numbers without * were called inactive; ? = inconclusive; / = no result shown; ! = not confirmed by another sample; [ ] = remark or other dose. Rows were chosen to be rich in hits. Some 19% of all compounds tested hit in one or more screens of this group. Unless noted, calls follow the shape of the dose curve; as a rule, active = well fitted curve in the direction sought with a large enough effect; inconclusive = small, poorly fitted or top-dose-only effect, or another doubt; inactive = no such curve, though single readings can be large; an effect the other way counts as inactive or inconclusive. Unless noted, % is scaled to controls: 0 for no effect and ±100 for the full control effect.

SMILES | TDP1 cell CPT | HT1080 IDH1KD tx | uPA surface inh | IL1B secr inh | DT40 TDP1 no CPT | HT1080NT lethal
Cc1ccccc1NC(C)C(=O)N/N=C/c1c[nH]c2ccccc12 (stereo not drawn) | -2.8% | -1.1% | -0.7% | -15.0 | -19.6% | -8.0%
CSc1nc(Cl)cc(Nc2ccc(O)cc2)n1 | ? | 13µM* | -7.3% | 16.1 | ? | 16.4µM*
O=C(NCCN1CCOCC1)c1cccc(S(=O)(=O)NCc2ccccc2)c1 | 6.5% | 3.6% | 7.8% | 12.1 | -0.3% | 4.6%
Cc1ccc(-n2cnc3cc(C(=O)NCc4ccc(F)cc4)ccc32)c(C)c1 | 20.6µM* | / | / | / | ? | /
CCC1CN(C(=O)N2CCC(C(=O)Nc3ccccc3F)CC2)c2ccccc2O1 (stereo not drawn) | ? | -1.0% | 2.9% | 0.0 | 23.1µM*! | -2.8%
COc1ccc(N2CCN(C(=S)NCc3ccccc3)CC2)cc1 | -12.7% | -4.9% | 2.6% | 43.4 | ? | -2.9%
COc1cccc2sc(=NC(=O)CS(=O)(=O)c3ccc(Cl)cc3)n(C)c12 | 7.31µM* | ? | -15.2% | 49.2 | 2.31µM* | -9.4%
COc1ccc(N2CCN(C(=O)c3cnn(-c4ccc(OC)cc4)c3C3CCN(C(=O)OC(C)(C)C)CC3)CC2)cc1 | 18.4µM* | / | / | / | ? | /
COc1ccc(-c2oc(NC(=O)CSc3ncn[nH]3)c(C#N)c2-c2ccc(OC)cc2)cc1 | 12.6µM* | ? | / | 0.0 | ? | ?
COc1ccc(CNC(=O)C2CCN(c3nc4ccccc4[nH]3)CC2)c(OC)c1 | 18.4µM* | / | / | / | ? | /
O=C(O)CCCCN1C(=O)/C(=C\c2ccc(OCc3ccccc3)c(OCc3ccccc3)c2)SC1=S | -90.9% | -12.2% | 4.7% | -92.8* | ? | -11.9%
COc1ccc(C2=Nc3ccccc3N(C(=O)c3ccncc3)C2C(=O)NC(C)C)cc1 (stereo not drawn) | ? | 8.5% | / | 12.6 | -28.5% | 1.7%
CCOc1cc(CNCCc2ccccc2)ccc1OCC(=O)NC(C)(C)C | 18.4µM* | -14.3% | -1.4% | -17.9 | 20.6µM* | -14.3%
NS(=O)(=O)c1cccnc1Nc1cccc(C(F)(F)F)c1 | -21.0% | -21.1% | -7.4% | -6.3 | -28.2% | 0.4%
COc1ccc(CNC(=O)CC(C)n2nc(C)cc2C)cc1 (stereo not drawn) | -14.4% | / | / | / | -6.3% | /
CN(C)C(=O)c1cccc(-c2cnc3c(NC=O)cc(-c4ccccc4F)cn23)c1 | ? | -17.3% | / | 4.0 | 18.4µM* | -4.4%
O=C(OCCc1cc2ccccc2c(=O)o1)c1cccc(Br)c1 | ? | 3.6% | -20.2% | -1.4 | -8.4% | 27.2%
Oc1ccc(C[C@H]2CNC(=S)N2CC2CCCN2C[C@H](Cc2ccc(O)cc2)N2C[C@H](Cc3ccc(O)cc3)N(CC3CCCCCC3)C2=S)cc1 (stereo partly drawn) | 23.1µM* | ? | ? | ? | 18.4µM* | ?
CC(C)(C)NC(=O)CN(C(=O)CCC(=O)Nc1nccs1)c1cccc(C(F)(F)F)c1 | -2.5% | 9.9% | 8.9% | -14.3 | 0.8% | -3.5%
COc1cccc(-n2c(=O)c3sccc3n(Cc3cc(=O)n4cc(Cl)ccc4n3)c2=O)c1 | -7.5% | / | / | / | -6.1% | /
COC(=O)Cc1[nH]n(-c2nc3ccccc3s2)c(=O)c1C(C)=Nc1ccc(C)cc1 | -27.6% | -10.9% | -7.5% | 2.5 | ? | -17.8%
Oc1cccc(C=NNc2ccccn2)c1 | -24.4% | 13.1% | 4.9% | -86.6* | -18.8% | 14.0%
CCC(C)(C)C1CCC(=NNC(=S)Nc2cccnc2)CC1 (stereo not drawn) | ? | 7.0% | -5.0% | 19.9 | ? | 6.6%
O=C(CCCN1C(=O)/C(=C/c2cccs2)SC1=S)Nc1ccccn1 | ? | -20.1% | -1.6% | -9.9 | ? | 3.1%
Cc1cccc(NC(=O)CSc2nc3ccc(NC(=O)COc4ccc(Cl)cc4)cc3s2)c1 | 7.31µM* | / | / | / | 6.51µM* | /
SMILES | TDP1 cell CPT | HT1080 IDH1KD tx | uPA surface inh | IL1B secr inh | DT40 TDP1 no CPT | HT1080NT lethal
O=C(CSc1nnc(NC(=O)c2ccccc2F)s1)NCc1ccco1 | -16.9% | -0.5% | 7.94µM* | 4.0 | ? | 9.7%
OC(c1cccc(Cl)c1)c1ncc(-c2ccccc2Cl)[nH]1 (stereo not drawn) | ? | -13.8% | / | -12.1 | ? | -22.0%
O=C(CCS(=O)(=O)c1ccc2c(c1)NC(=O)CO2)NCCc1ccc(Cl)cc1 | -4.2% | 4.6% | -1.2% | 65.6 | -12.2% | 11.2%
CCC1CN(C(=O)N2CCC(C(=O)NCCN(C)C)CC2)c2ccccc2O1 (stereo not drawn) | 2.4% | / | / | / | -6.9% | /
COCCNc1ncnc2c1cnn2-c1ccc(Cl)cc1 | 5.0% | 9.5% | -4.1% | -0.7 | ? | 1.6%
O=C(Nc1ccc(S(=O)(=O)N(Cc2ccccc2)c2ccccc2)cc1)c1ccc([N+](=O)[O-])cc1 | 2.91µM* | / | / | / | ? | /
Cc1ccc(S(=O)(=O)Nc2ccc3c(c2)nc(CCN2CCN(c4ccccn4)CC2)n3C)cc1 | ? | -25.3% | -7.3% | -13.3 | -10.4% | -3.6%
CCN(CC)CCOC(=O)c1ccc(NC(=O)c2cc3cccc(OC)c3oc2=O)cc1 | 20.6µM* | / | / | / | ? | /
O=S(=O)(c1cnc(Cl)c(Cl)c1)N1CCN(c2ncccn2)CC1 | -22.4% | 18.5% | 3.5% | 13.7 | 3.2% | 4.9%
CCN(Cc1ccccc1)C(=O)c1cc(-c2ccc(OC)c(OC)c2)nc2ccccc12 | ? | -9.9% | -13.2% | 4.7 | ? | -10.9%
CCOc1cc(Br)c(C=O)cc1OCC | 5.17µM* | 32.6µM* | -19.0% | 84.1 | 6.51µM* | 25.9µM*
CCOc1ccc(C(C)NC(=S)NC2CCCCC2)cc1 (stereo not drawn) | ? | -26.6% | -1.4% | -8.9 | ? | ?
O=C(Cc1nc2ccccc2[nH]1)N1CCC(n2c(C3CCC3)nc3cccnc32)CC1 | -7.4% | / | / | / | -16.7% | /
CC(NC(=S)NC1CCCCC1)c1ccc(C(C)(C)C)cc1 (stereo not drawn) | 9.2µM* | 23.1µM* | -3.9% | -20.0 | ? | -27.1%
COc1cc(C)c(CN2C[C@H](Sc3ccccn3)C[C@H]2C(=O)N(C)C)cc1C | -43.5% | / | / | / | ? | /
O=C(COC(=O)c1ccc([N+](=O)[O-])s1)Nc1ccccc1 | ? | 19.7% | -4.6% | 17.5 | -12.4% | 15.5%
CCc1ccccc1N1C(=O)CN(Cc2cc(OC)c(OC)c(OC)c2)C1=S | ? | 0.2% | 0.3% | -8.6 | 20.6µM* | -8.8%
CCCCCCC(=O)N1C/C=C\C(c2ccc(OC)cc2)N(Cc2ccc(F)cc2)C(=O)[C@H]1Cc1ccccc1 (stereo partly drawn) | 18.4µM* | ? | ? | -3.8 | 18.4µM* | -22.8%
